# Source: PubChem BioAssay
# Sampled rows, rich in hits. Any-hit rate of the full collection: about 4.9%.
# tim23-1 inh: growth inhibitors of tim23-1 mutant yeast, primary screen, luminescence, uHTS; S. cerevisiae tim23-1 growth, BacTiter-Glo luminescence, 24 h; inhibition, % at 20 µM; 330,000 compounds, 1.3% hits;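 active = growth inhibition of the mutant yeast at or above 50%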;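 note: temperature-sensitive mutant grown at 25 °C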
# NALP1 inh: NALP1 inflammasome inhibitors in reconstituted yeast, colorimetric, S. cerevisiae, triplicate retest | inhibition, % at 10 µM | 280,000 compounds, 0.61% hits | AID 2071, 2009 | S. cerevisiae NALP1/ASC/caspase-1 growth, X-gal OD620, 72 h; in the data active = inhibition mostly above about 24%, no sharp cut-off; inactive = mostly below about 32%
# tim10-1 inh: growth inhibitors of tim10-1 mutant yeast, primary screen, luminescence, uHTS; S. cerevisiae tim10-1 ts strain growth, BacTiter-Glo, 24 h; inhibition, % at 20 µM; 330,000 compounds, 2.2% hits;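 active = inhibition of at least 40%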;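 note: mutant grown at 25 °C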
# TIM10 inh: growth inhibitors of isogenic TIM10 control yeast, primary screen, counter-screen for tim10-1 yeast inhibitor project, luminescence, uHTS; S. cerevisiae TIM10 strain growth, BacTiter-Glo luminescence, 24 h; inhibition, % at 10 µM; 330,000 compounds, 1.4% hits; AID 463195, 2010;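 active = inhibition of 40% or more at the single tested concentration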;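 note: wild-type TIM10 isogenic control strain grown at permissive 25 °C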
# SKKanGAS inh: S. pyogenes SKKanGAS growth inhibitors in kanamycin, primary screen, streptokinase expression inhibitor project, SKKanGAS strain, BacTiter-Glo luminescence; 6 h; 300,000 compounds, 1.3% hits; inhibition, % at 7.5 µM;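 active = mean replicate score, as percent of positive control median, at least 50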;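 note: strain carries kanamycin resistance gene driven by streptokinase promoter and grows in 40 µg/ml kanamycin; loss of luminescence reflects streptokinase promoter inhibition or plain growth inhibition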
# NALP3 yeast inh: NALP3 inflammasome inhibitors in reconstituted yeast, primary screen, luminescence, uHTS; Yeast reconstituted NLRP3/ASC/caspase-1, beta-gal luminescence, 24 h; inhibition, % at 10 µM; 330,000 compounds, 0.39% hits; AID 2825, 2010;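 active = inhibition of 50% or more; inactive = inhibition below 50%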
# tim10-1 confirm: growth inhibitors of tim10-1 mutant yeast, confirmation, single concentration, luminescence, S. cerevisiae | shares compounds with tim10-1 inh | S. cerevisiae tim10-1 ts strain growth, BacTiter-Glo, 24 h | inhibition, % at 20 µM | 7,400 compounds, 56% hits;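 active = inhibition of yeast growth at or above a set limit in either of two repeat tests at 20 µM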;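 note: tim10-1 mutant grown at permissive 25 °C to find synthetic lethal compounds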
# A number is an active result; i = inactive; nt = not tested or not shown.
SMILES,tim23-1 inh,NALP1 inh,tim10-1 inh,TIM10 inh,SKKanGAS inh,NALP3 yeast inh,tim10-1 confirm
COc1ccc(C(=O)Nc2ccc3c(c2)nc(CCNC(C)=O)n3C)cc1,i,i,i,i,i,i,nt
CCCCN1c2ccccc2N(CCCO)c2cc(C)nnc21,i,i,45,i,i,i,i
Cc1ccc(NC(=S)NCCSc2ccc(Cl)cc2)cc1,i,i,i,i,i,i,nt
O=C(CC1C(=O)NCCN1Cc1ccccn1)NCCc1ccccc1F (stereo not given),i,i,i,i,i,i,nt
O=C(C[C@@H]1C/C=C\CCCC(=O)OC[C@@H]2CCCN2C1=O)NCCO,i,nt,i,i,nt,i,nt
CSc1cccc(NC(=O)N2CCCC(CNS(=O)(=O)Cc3ccccc3)C2)c1 (stereo not given),i,i,i,i,i,i,nt
Nc1nc(Cl)cc(N2CCC(c3cc(-c4ccc(Cl)cc4)n[nH]3)CC2)n1,i,i,84,i,i,i,73
Cc1ccnc(SCCn2c(N3CC(C)OC(C)C3)nc3c2c(=O)n(C)c(=O)n3C)n1 (stereo not given),i,i,i,i,i,i,nt
Cc1cc(N)n2ncc(-c3ccc(F)cc3)c2n1,i,i,50,i,i,i,39
Cc1ccc(CCC(=O)Nc2ccc(N(C)C)cc2)o1,i,i,i,i,i,i,nt
CC(C)(C)c1ccccc1OCC(=O)NCCC(=O)O,i,i,i,i,i,i,nt
CNS(=O)(=O)c1cccc(C(=O)Nc2cccc(Cl)c2)c1,i,i,i,i,i,i,nt
O=C(CCCc1nc(-c2ccc(Cl)cc2)no1)NC1CCCC1,i,i,i,i,i,i,nt
O=S(=O)(Nc1nc2ccccc2nc1NCc1ccco1)c1ccccc1,i,i,i,i,i,i,nt
Cc1nc2c(-c3ccc(F)cc3)cnn2c(N)c1-c1ccc(F)cc1,i,i,i,i,i,i,nt
O=C(Nc1ccc(F)cc1)c1cc(S(=O)(=O)N2CCCCC2)ccc1F,i,i,42.3,i,i,i,i
COc1cc(OC)cc(C(=O)NNC(=O)CCc2ccccc2)c1,i,i,i,i,i,i,nt
COc1cccc(CNC(=O)CCS(=O)(=O)c2ccc3c(c2)CC(C)N3C(=O)C2CC2)c1 (stereo not given),i,i,i,i,i,i,nt
Nc1nonc1-n1nnc(C(=O)N/N=C/c2ccccc2F)c1CN1CCc2ccccc21,i,i,46,i,i,i,i
CC(=O)Nc1ccc(C(=O)OCCc2ccccc2)cc1,i,i,42,i,i,i,33
CCOc1ccc(CCNC(=O)COC(=O)Cn2nc(C)c([N+](=O)[O-])c2C)cc1OCC,i,nt,i,i,i,i,nt
CCOC(=O)c1ccc(NC(=S)NCCc2ccccc2)cc1,i,i,41,i,i,i,i
COc1ccc(-c2cc(C(F)F)n3ncc(C(=O)N4CCc5ccccc5C4)c3n2)cc1,i,i,41.2,i,i,i,i
O=C(CSc1cccc2cccnc12)N1CCCC1,i,i,42,i,i,i,34
CCN1C(=O)[C@@H]2[C@@H](c3ccc(SC4CCCCC4)cc3)N3CCC[C@@]3(C(=O)OC)[C@@H]2C1=O,i,nt,i,i,i,i,nt
SMILES,tim23-1 inh,NALP1 inh,tim10-1 inh,TIM10 inh,SKKanGAS inh,NALP3 yeast inh,tim10-1 confirm
CN1C[C@@H]2C(c3ccccc3)C3(c4ccccc4)CC2(C3)[C@H]1c1ccccc1 (stereo not given in full),i,nt,52,i,i,i,32
O=C(Cc1coc2ccc3ccccc3c12)N1CCN(c2ncccn2)CC1,i,i,43,i,i,i,i
Cc1cc2nc(-c3ccc[nH]c3=O)[nH]c2cc1C,i,i,46.5,i,i,i,35.0
O=C(NC(=S)Nc1ccc(O)cc1)c1cncc(Br)c1,i,nt,i,i,i,i,nt
Cc1cccc(NC(=O)CNC(=O)COC(=O)C2CC2C)c1C (stereo not given),i,nt,i,i,nt,i,nt
O=C(NCc1ccncc1)C(=O)Nc1nc(C23CC4CC(CC(C4)C2)C3)cs1,i,i,i,i,i,i,nt
Cc1ccc(C(=O)NCCC2=CCCCC2)cc1S(=O)(=O)N1CCCCC1,i,nt,41,i,i,i,i
C=C(C)CNC(=S)N/N=C1\CCCCc2ccccc21,i,i,55,i,i,i,41
COC(=O)N/N=C/c1cn(Cc2ccc(F)cc2)c2ccccc12,i,i,i,i,i,i,nt
O=C(CN1CCC(n2nnc3cc(F)ccc32)CC1)Nc1ccc2c(c1)CCC2,i,i,47,i,nt,i,i
CC(C)N(C(=S)Nc1cccc(C(F)(F)F)c1)C(C)c1ccccn1 (stereo not given),i,i,43,i,i,i,i
O=C(c1cc2cc(F)ccc2[nH]1)N1CCN(Cc2ccc3c(c2)OCO3)CC1,i,i,44,i,i,i,i
CCC(=O)N1CCc2cc(S(=O)(=O)N3CCCCCC3)ccc21,i,i,i,i,i,i,nt
Cc1cc(C(=O)Nc2ccon2)ccc1[N+](=O)[O-],i,nt,i,i,i,i,nt
CN1/C(=C\C(=O)COC(=O)CNC(=O)c2ccc3ccccc3c2)C(C)(C)c2ccccc21,i,i,43.9,i,i,i,i
CCN1CCN(S(=O)(=O)c2ccc(Cl)c(C(=O)N(C)Cc3ccccc3)c2)CC1,i,nt,98,i,nt,i,i
CC(Oc1cccc2ccccc12)C(=O)N/N=C/c1cccnc1 (stereo not given),i,i,44,i,i,i,i
CCOc1cccc(/C=N/NC(=O)c2ccc3c(c2)OCCO3)c1O,i,i,48,i,95,i,i
CN1C(=S)SC(C)(C)C1(C)NO (stereo not given),i,i,71,i,i,i,i
CC(Sc1n[nH]c(-c2cccs2)n1)C(=O)Nc1ccc(C(N)=O)cc1 (stereo not given),i,nt,i,i,nt,i,nt
O=C(Cc1cccs1)NCCc1ccc(Cl)cc1,i,i,i,i,i,i,nt
S=c1[nH]nc(-c2ccco2)n1/N=C/c1cccc(Cl)c1Cl,i,i,41,i,i,i,33
CCOc1ccc2nc(NCCCNS(=O)(=O)c3ccc(F)cc3)c(C#N)cc2c1,i,nt,42,i,i,i,i
COc1ccc2[nH]cc(C=O)c2c1,i,i,i,i,i,i,nt
C=CCNC(=O)C1CCN(S(=O)(=O)c2ccc3ccccc3c2)CC1,i,i,i,i,i,i,nt
